# Reference: PubChem BioAssay AID488899 (Broad Institute, 2010)
# Out of some 330,000 compounds screened, about 2,800 (0.85%) were called active. The sample holds actives, similar compounds and a random draw of the others, so the mix is not that of the screen. Values without a mark were called inactive.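 How the source made its calls: active means mean inhibition across replicates of 60% or more, whatever share of single replicates reaches that level; inconclusive means some that reach 60%, reason not given; inactive means mean inhibition across replicates below 60%.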
# Assay: MITF transcriptional activity suppression – cell-based, SK-MEL-5, single point, luciferase, primary screen (AID 488899)
# Details: SK-MEL-5 TRPM1 promoter luciferase, 24 h; at 12.5 µM; hits give high values
row,Structure (SMILES),inhibition
1,CCN(CC)S(=O)(=O)c1ccc(NC(=O)c2cnc(C)cn2)cc1,10.2%
2,O=C(N/N=C/c1cccc(OCc2ccccc2)c1)c1ccc(Br)o1,4.51%
3,CC1CCCN(C(=O)CN2C(=O)c3ccccc3S2(=O)=O)C1 (centres undefined),11.4%
4,COc1ccc(C(=O)CCC(=O)Nc2ccc(Cl)cc2)cc1,-4.44%
5,Cc1ccc(OCC(=O)Nc2ccc3oc(=O)ccc3c2)cc1C,-15.4%
6,C#CCOCCOCCOCCNc1nc(N2CCN(C(=O)CCCCCCCCCCNC(=O)Cn3cc(CCCCCN)nn3)CC2)nc(N2CCN(C(=O)CCCCCCCCCCNC(=O)[C@H](CO)n3cc(CCCSC)nn3)CC2)n1,23.1%
7,O=[N+]([O-])/C=C/c1ccc2c(ccn2Cc2ccccc2)c1,69.6% (active)
8,NS(=O)(=O)c1ccccc1NC(=O)c1c(O)c2ccccc2[nH]c1=O,-57.1%
9,N#CCSc1nc(-c2ccccc2)nc2ccc(F)cc12,6.09%
10,CC1CCCN(CC(O)COCc2ccccc2)C1 (centres undefined),-13.7%
11,Cc1ccc(CN(Cc2cccnc2)C(=S)Nc2cc(Cl)ccc2C)cc1,1.58%
12,CN(CC(=O)NCCc1ccc(F)cc1)CC(=O)Nc1ccc(F)c(F)c1F,19.3%
13,O=C(NC1=CC(=O)c2ccccc2C1=O)c1ccccc1,94.4% (active)
14,COc1ccc([N+](=O)[O-])cc1N(CC(O)Cn1nnc2ccccc21)S(=O)(=O)c1ccc(C)cc1 (centres undefined),-0.297%
15,Cc1ccc(CNC(=O)c2ccc(CS(=O)Cc3cccc(Cl)c3)o2)cc1 (centres undefined),2.54%
16,O=c1[nH]c(=S)[nH]c(O)c1/C=C1\C=Nc2ccccc21,65.4% (active)
17,CC(=O)Nc1ccc(NC(=O)C(C)OC(=O)c2ccccc2C(=O)c2ccc(Cl)c([N+](=O)[O-])c2)cc1 (centres undefined),75.9% (active)
18,COc1ccc(CNCCCn2cnc3c(OCc4ccccc4)ncnc32)cc1,-4.78%
19,COc1cc2c(cc1OC)C(C(C)C)=NC(C)(C)C2,2.2%
20,COc1cc(CCC(=O)N2CCN(c3ccccc3Cl)CC2)cc(OC)c1OC,7.49%
21,Cc1n[nH]c(=O)c2c1nnn2Cc1ccc(F)cc1,0.048%

row,Structure (SMILES),inhibition
1,CCOC(=O)CN/C=C(\C#N)c1ccc(F)cc1,19.8%
2,Oc1c(CN2CCCC2)cc(COCc2ccccc2)c2cccnc12,73.5% (active)
3,CCOC(=O)CCCNC(=O)CN1C(=O)NC(CCc2ccccc2)C1=O (centres undefined),4.69%
4,CCn1c(/C=C/c2ccc([N+](=O)[O-])o2)nc2ccccc2c1=O,75.9% (active)
5,Cc1ccc(C(C[N+](=O)[O-])c2c(C)cc3ccccn23)cc1 (centres undefined),40.1%
6,Cc1c(NC(=O)CSc2cccc3cccnc23)c(=O)n(-c2ccccc2)n1C,35.6%
7,Clc1ccc(C[n+]2cc(-c3ccc(Cl)cc3)n3c2CCC3)cc1,47.5%
8,O=C(Oc1ccc(-c2nc(-c3ccccn3)no2)cc1)c1ccccc1,36.6%
9,COc1ccc(CS(=O)/C(Cl)=C(/Cl)C(=O)Nc2ccc(OC)nc2)cc1 (centres undefined),99.4% (active)
10,CC(C)(C)OC(=O)C[C@H]1C/C=C\C[C@@H](CC(=O)N[C@H](CO)Cc2ccccc2)C(=O)NC[C@@H](c2ccccc2)OC1=O,4.03%
11,CCOc1ccc(NC(=O)CCC(=O)NNC(=O)NC2CCCCC2)cc1,-2.59%
12,CCOc1ccc(-n2c(O)c(/C=N/Nc3nc(C)cc(C)n3)c3ccccc3c2=O)cc1,67.6% (active)
13,O=C(NNC(=S)NCCCN1CCOCC1)c1ccncc1,-1.68%
14,CC(=NNC(=S)N1CCCCCC1)c1ccccn1,58.9%
15,CSc1nc(-c2ccccc2)nc(C(Cl)Cl)n1,87.8% (active)
16,CN(C)CCCN(C(=O)c1ccc(S(=O)(=O)N2CCCc3ccccc32)cc1)c1nc2ccc(F)cc2s1,70.8% (active)
17,COc1ccc(C(=O)NC(Cc2ccc(OC(=O)c3ccc(OC)cc3)cc2)C(=O)O)cc1 (centres undefined),3.82%
18,Cc1cccc(-n2ncc(Cl)c(Cl)c2=O)c1,72.1% (active)
19,CCN1C(=O)N[C@@H](c2ccccc2)C(C(=O)OC)=C1C,-9.9%
20,O=C1NCC(c2ccccc2)(c2ccccc2)C(=O)N1,-7.87%
21,CCOc1ccc(NC(=S)N2CCC(N(C)CC3CCCO3)CC2)cc1 (centres undefined),-2.52%

row,Structure (SMILES),inhibition
1,O=[N+]([O-])c1ccc(C=NN=Cc2ccc([N+](=O)[O-])cc2)cc1,-1.22%
2,COc1ccc(S(=O)(=O)/N=C2\C=C(NS(=O)(=O)c3ccccc3)C(=O)c3ccccc32)cc1,12.7%
3,CC1C(=O)N(Cc2ccccc2)c2ccccc2N1C(=O)c1ccccc1 (centres undefined),8.87%
4,Nc1nc(SCC(=O)N2CCN(S(=O)(=O)c3ccc(Cl)cc3)CC2)n[nH]1,-2.96%
5,Cc1cc(NC(=O)C(C)SCC(=O)Nc2cccc(S(=O)(=O)N3CCCCCC3)c2)no1 (centres undefined),18.1%
6,COc1ccc(-c2cc(=O)oc3cc(OC(C)C(=O)Nc4ccc(CN5CCOCC5)cc4)ccc23)cc1 (centres undefined),-4.64%
7,COCCN(Cc1cc2cc3c(cc2nc1Cl)OCO3)C(=O)c1cccc(C)c1,10%
8,Cn1cc(S(=O)(=O)N2CCN(c3ccc(F)cc3)CC2)c(=O)n(C)c1=O,1.94%
9,Cc1ccc(C(=O)NC(=S)Nc2ccc3[nH]c(=O)[nH]c3c2)cc1C,3.06%
10,CCN(CC)S(=O)(=O)c1ccc(N2CCCC2)c(NC(=O)c2ccc([N+](=O)[O-])o2)c1,88.5% (active)
11,NC(=O)NC(CC(=O)NNC(=O)c1ccccn1)c1ccc(Cl)cc1 (centres undefined),-12.2%
12,CC(C)CN1CC(C)C(=O)N(c2ccccc2)C1=S (centres undefined),-5.49%
13,COc1ccc2nc(N3C(=O)C(O)=C(C(=O)c4ccco4)C3c3ccco3)sc2c1 (centres undefined),10.6%
14,O=C(O)CN1c2cccc3cccc(c23)S1(=O)=O,13.3%
15,CC(C)c1nc2oc3c(N4CCN(C)CC4)ncnc3c2c2c1CCC2,5.53%
16,CC(C)(C)c1ccc(Oc2ccc(N)cc2)cc1,91.7% (active)
17,CC(C)(C)n1nc(Cc2cccc3ccccc23)c(C#N)c1N,4.42%
18,CCOC(=O)/C(=C\c1ccc([N+](=O)[O-])cc1)C(=O)c1cc(C(C)=O)c(Nc2ccccc2)s1,100% (active)
19,CCCCCCCCn1c2c(c(=N)c3c1CCC3)CCCC2,77.2% (active)
20,CC(=O)N1CCc2ccc(N)cc21,6.31%
21,O=C1CC[C@@H]2CC3(C[C@@H]4CCN1[C@H]24)Nc1cc([N+](=O)[O-])ccc1NC3=NC1CCCCC1 (some centres undefined),-4.61%

row,Structure (SMILES),inhibition
1,O=C(NCC(=O)N1CCCCCCC1)c1ccccc1Cl,-25.1%
2,CCCc1nc2c(c(=O)c3ccccc3n2C)c(=O)n1C1CCCCCC1,73.5% (active)
3,CC(C)(CCl)C(=O)Nc1ccc(Sc2ccc(F)cc2)cc1,-9.91%
4,CC(C)=CCc1ccc(O)c(=O)cc1C(C)C,71.6% (active)
5,C/C=N/N(c1ccccc1)c1ccccc1,2.93%
6,COc1cc(C(=O)N2CCN(C3CCC(C)CC3)CC2)cc(OC)c1OC (centres undefined),-0.962%
7,CCc1ccc(NC(=O)CN2CCC(C(=O)c3ccc(OC)cc3)CC2)cc1,16.5%
8,O=C(NNC(=O)c1ccc(-n2cncn2)c([N+](=O)[O-])c1)c1ccccc1,-1.1%
9,COc1cc2c(cc1OC)CN(C(=O)c1cc(S(=O)(=O)N3CCCCC3)ccc1Cl)CC2,10.9%
10,CCN(CC(=O)NCCCN1CCOCC1)S(=O)(=O)c1cc(Cl)ccc1Cl,12.6%
11,CN(C)CCn1c2c(c(SCC(=O)Nc3ccccc3C(F)(F)F)nc1=O)CCCC2,1.54%
12,CC(=NCc1ccco1)c1c(C(F)(F)F)[nH]n(-c2nc3ccccc3s2)c1=O,-61.7%
13,CCOC(=O)c1c(C)nc(-c2ccccc2)nc1NC(=O)C(C)C,-26.2%
14,NC(=O)C1CCN(C(=O)c2ccc(-c3ccccc3)cc2)CC1,-7.15%
15,C/C(CC(=O)NCc1ccc(Cl)cc1)=N\NC(=O)COc1ccc(C)cc1Br,40.1%
16,CCOc1ccc(NC(=O)CCC(=O)N/N=C/c2ccc([N+](=O)[O-])s2)cc1,62.8% (active)
17,Cc1cc(C(=O)N/N=C/c2ccccn2)c2ccccc2n1,-2.21%
18,CCOC(=O)/C(=N\Nc1ccccc1[N+](=O)[O-])c1csc(Nc2ccccc2)n1,-14.3%
19,Nc1ncnc2c1cnn2C1CC(O)C(CO)O1 (centres undefined),-4.63%
20,CC(C)(C)c1ccc(OC2=CS(=O)(=O)c3ccccc32)cc1,-25.6%
21,Cc1c(C)n(Cc2ccc(Cl)cc2)c2ccc(C(=O)NCCCN3CCOCC3)cc12,1.78%
